Compound activity from PubChem.
Shown are actives, neighbours in structure and some others; about 21% of the full set was active somewhere.
NS1 inh = blocks influenza NS1 protein function. Potency, µM (highest dose often 46.1 µM), for inactives: top-dose activity, positive = more growth. 270,000 tested, 0.4% active. AID 2326; calls by dose curve; further: potency means the concentration at half of the fitted maximal effect; actives are rising curves; nearly all actives have a fitted effect of over 50% in size
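Compounds were scored for reversing the slow growth caused by influenza A NS1 in S. cerevisiae, measured by optical density at 600 nm. Assay medium contained 2% galactose at pH 6.0; NS1-free yeast of the same strain were the positive control.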
Pf growth 96h = P. falciparum growth inhibition at 96 hours; P. falciparum luciferase reporter growth, 96 h; Potency, µM (series often up to 28.7 µM), for the others: at the highest dose activity change, negative = inhibition, usual class: inhibitors; 320,000 tested, 6.9% active; AID 504834; further: potency means the concentration at half of the fitted maximal effect; on the % scale 0 is the no-effect control and ±100 the full control effect
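Cell-based qHTS: luciferase-tagged P. falciparum in erythrocytes (2% hematocrit, 0.05% parasitemia final) incubated with compounds for 96 hours, 37 C, 5% CO2; luciferase detection reagent then added and luminescence measured.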
Pf growth 48h = P. falciparum growth inhibition at 48 hours (one generation); P. falciparum luciferase growth in erythrocytes, 48 h; Potency, µM (top dose mostly 28.7 µM), inactives show at the top dose activity change, negative = inhibition, most hits filed as inhibitors; 310,000 tested, 5.9% active; further: potency means the concentration at half of the fitted maximal effect; on the % scale 0 is the no-effect control and ±100 the full control effect
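Here the parasites carry a stable luciferase gene and grow inside erythrocytes in Albumax-based RPMI medium with compound for one erythrocytic cycle. Activity is scored as loss of luminescent signal.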
CHX counter = affects cycloheximide protein synthesis inhibition readout, counter-screen. cell reporter, cycloheximide protein synthesis inhibition counterscreen. max response, %. 300,000 tested, 12% active; in the data active means max response mostly above about 13%, no sharp cut-off; inactive means mostly below about 14%; further: read at 38.3 µM for the half of the compounds with a filed dose; 0% is about no effect
Sm TGR block = blocks Schistosoma mansoni thioredoxin glutathione reductase. purified TGR, DTNB reduction, TNB absorbance 405 nm. Q962Y6. 360,000 tested, 3% active. Potency, µM (doses to about 114 µM), without a hit: at the highest dose activity change, negative = inhibition, most hits filed as inhibitors. AID 485364; further: potency means the concentration at half of the fitted maximal effect; on the % scale 0 is the no-effect control and ±100 the full control effect; nearly all actives have a fitted effect of over 60% in size
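TGR 20 nM + NADPH 100 uM (dispensed conc.), cpd preinc 15 min RT; start with NADPH (500 uM addition) then DTNB (15 mM addition). Kinetic TNB absorbance, 405 nm filter. Four-parameter Hill fit across titration.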
Shiga inhibitor = Shiga toxin inhibition; Vero cells, Shiga toxin protein synthesis inhibition reporter; inhibition, % at 38.7 µM; 290,000 tested, 9.2% active; AID 2315; in the data active means inhibition mostly above about 28%, no sharp cut-off; inactive means mostly below about 43%; further: 0% is about no effect
* marks the source's active call; other numbers are inactive results; ? = inconclusive; / = no result given; [ ] = dose if it differs, or a comment. Unless noted, the call rests on the fitted dose curve; in most records, active means well fitted curve in the direction sought with a large enough effect; inconclusive means small, poorly fitted or top-dose-only effect, or another doubt; inactive means no such curve, though single readings can be large; an effect the other way counts as inactive or inconclusive.

SMILES | NS1 inh | Pf growth 96h | Pf growth 48h | CHX counter | Sm TGR block | Shiga inhibitor
Cc1cc(C)c2c(c1)c(C)cc1nnc(SCC(=O)c3ccc(F)cc3)n12 | / | / | / | / | 1.1% | /
O=C(CCSCc1ccccc1Cl)N1CCN(c2cccc(Cl)c2)CC1 | -38.4% | 42.9% | 21.9% | -1.6 | 18.7% | -5.1
Cc1ccc(Cl)c2c1NC(=O)C2(O)CC(=O)c1ccccc1O (centres undefined) | 0.7% | 9.28µM* | -28.2% | -5.0 | -3.6% | 14.9
CC1(C)Oc2ccc3ccc(=O)oc3c2C(/C=N/O)=C1Cl | 2.1% | -4.3% | 5.2% | -0.9 | 0.0% | /
Cc1ccc(NC(=O)CCS(=O)(=O)c2ccccc2)cc1S(=O)(=O)N1CCOCC1 | / | ? | -19.8% | -2.0 | -21.1% | 9.5
Cc1ccc(NC(=S)NC2CC3CCCC(C2)N3Cc2cccs2)cc1 (centres undefined) | 0.3% | -25.7% | ? | -3.7 | 6.5% | -21.2
COc1ccc(Br)cc1CNC(=O)Cc1cccs1 | -4.7% | -14.3% | 10.8% | 20.8* | ? | 5.6
CC(Sc1nc(-c2ccccc2)cc(C(F)(F)F)n1)C(=O)N1CCOCC1 (centres undefined) | 13.3% | 1.65µM* | ? | -4.7 | 4.6% | -6.0
CCCNC(=O)CSc1n[nH]c(=O)n1CCc1ccccc1 | ? | -2.4% | -2.1% | -0.7 | -2.2% | -6.1
CC(=O)Nc1ccc(N(C(=O)CNC(=O)c2cccs2)C(C(=O)NC(C)(C)C)c2ccccc2)cc1 (centres undefined) | 3.5% | ? | ? | -0.6 | -5.3%[57.1 µM] | -28.1
O=C(Nc1ccc(F)cc1)C1CCC(CNc2c(N3CCCCC3)c(=O)c2=O)CC1 (centres undefined) | 6.1% | ? | 11.7µM* | -0.7 | 10.6% | -8.5
COCC(=O)Nc1sc2c(c1C(=O)OC)CCC(C)C2 (centres undefined) | -0.5% | / | 3.3% | 12.4* | 4.8% | 36.6
COC(=O)c1sccc1S(=O)(=O)N(CC(=O)NCc1ccc(C)cc1)c1ccc(C)c(C)c1 | / | / | / | / | 0.2% | /
CCC(=O)Nc1ccc(NC(=S)NC(=O)c2cc3ccccc3o2)cc1 | 5.4% | ? | -23.6% | 0.7 | 3.1% | 16.7
O=c1c2oc3ccccc3c2n(Cc2ccc(Cl)cc2)c(=O)n1Cc1ccco1 | / | / | / | / | 0.5% | /
Cc1ccc(Nc2nc(C(=O)N3CCC(C(=O)NCc4ccccc4)CC3)cs2)cc1 | -7.5% | ? | ? | 18.9* | -5.5% | 34.9*
FC(F)Oc1ccc(-n2cc(-c3ccc(Cl)cc3)[n+]3c2CCCCC3)cc1 | -2.4% | ? | 1.47µM* | -0.7 | 8.2% | -12.1
CCC12CSc3nc(Cl)ccc3N1C(=O)C(=O)N2C (centres undefined) | -2.9% | -5.1% | 1.3% | 7.8 | 5.6% | 10.5
CCOC(=O)/C(=N\Nc1ccccc1)c1csc(Nc2ccc(C)cc2)n1 | 4.0% | ? | / | -5.4 | -2.6% | 1.1
CCOc1cccc(CNCCc2c(C)[nH]c3ccc(OC(F)(F)F)cc23)c1O | 7.7% | ? | 1.85µM* | -6.5 | 0.0% | -13.5
c1cncc(CSc2ccc(-c3cccnc3)nn2)c1 | / | -10.2% | 36.1% | 15.9 | -4.6% | 67.2*
S=C(Nc1cccnc1)NC1CC2CCC1C2 (centres undefined) | 12.8% | ? | ? | 0.5 | -4.7% | 10.6
Oc1ccc(C2=NNC(=NCc3ccc4c(c3)OCO4)SC2)c(O)c1 | 16.4% | ? | 12.9% | 31.7* | -8.2% | 13.9
CCCC(=O)N1c2nc(-c3ccco3)nn2C2(CCCCC2)[C@@H]2CCCC[C@@H]21 | / | / | / | / | 35.5µM* | /
Cc1ccc(C)c(Cn2nc3c4ccccc4n(Cc4ccccc4)cc-3c2=O)c1 | 2.1% | 9.7% | 13.1µM* | -6.7 | 0.4% | -3.9
CCC(=O)Nc1c2c(nn1-c1ccccc1)CSC2 | 2.5% | 21.5% | 21.7% | -5.4 | 50.1µM* | -17.1
O=C(NC(Cc1ccccc1)C(=O)O)/C(=C/c1ccco1)NC(=O)c1cccc(Br)c1 (centres undefined) | -0.9% | 7.9% | 30.5% | -2.4 | ? | 4.3
COc1ccc(Nc2nc(-c3cccc(OC)c3O)nc3ccccc23)cc1 | 10.8% | ? | 7.38µM* | 33.1* | -1.6% | 50.4*
CC(Sc1nnc(-c2cccnc2)n1-c1ccccc1F)C(=O)N1CCCc2ccccc21 (centres undefined) | 1.2% | ? | ? | 17.4* | 6.0% | -10.3
